# Assay results: PubChem BioAssay AID1234 (University of Pittsburgh Molecular Library Screening Center, 2008)
# The other results are listed elsewhere or left out. Active and inactive are the calls of the source.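 How the source made its calls: active means EC50 under a set limit for hydrogen peroxide production with the reducing agent DTT present; inactive means the rest.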
# Assay: compounds producing H2O2 with reducing agent – biochemical, 10-point concentration response, NIH library profiling, artefact control for MLSCN library redox annotation, dose response (AID 1234)
# Conditions: DTT-dependent redox cycling H2O2, phenol red-HRP absorbance; activation: H2O2 generation, at 50 µM, stronger effect = higher value
structure (smiles),measurement,value
CCOC(=O)c1c(C)[nH]c2c1-c1ccccc1C(=O)C2=O,EC50,0.43 µM (active)
same,activation,129%
